13 compounds from PubChem BioAssay (NCI) can be followed below.

Test in all cases: NCI-60 one-dose screen, 48 h (100 = growth as untreated, 0 = no growth, -100 = all killed)
Holding throughout (details): 10 µM unless noted

Test [1] has as its system DU-145 prostate.
Test [2] concerns K-562 leukemia.
Test [3] deals with MALME-3M melanoma.
The test system of test [4] is MDA-MB-231 breast.
In test [5] the test system is RXF 393 renal.
In test [6] the test system is SF-268 CNS.
The subject of test [7] is SF-295 CNS.
Test [8] deals with SF-539 CNS.
Test [9] has as its system UACC-257 melanoma.
Test [10] concerns M14 melanoma.

About 83,000 compounds went through this panel and 20% of them were active in at least one assay; those are over-represented in the sample as a whole.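 Percent growth is the endpoint: 0 to 100 indicates growth inhibition (40 means 60% inhibition), 0 means no net growth, and negative values indicate cell death.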 A number with no mark means an inactive call. Activity calls are given as the source filed them. The calls were made as follows: active = growth percent below 10; inactive = the rest.

As for `CCCCCCCCCCCCCCCC[n+]1cccc(C#N)c1`, the growth was 68.2% in [1]; 6.02% (active) in [2]; 92% in test [3]; 69.7% in test [4]; 17.4% in test [5]; 53.3% in test [6]. Moreover, the growth is 91.5% in test [7], 25.5% in test [8], 103% in [9] and 62% in test [10].

In the case of `COc1cc2cn3c4ccc(O)cc4[nH]c(=O)c3c2cc1OC`, the growth in test [1] is 3.02% (active); in test [2] it was 3.94% (active); in test [3], 1.16% (active); in test [4] it was 30.9%; in test [5] it was 26.8%; in test [6], 18.1%. For the same compound, the growth was -11% (active) in test [7], 5.31% (active) in [8], -10.1% (active) in test [9] and 3.61% (active) in test [10].

Consider `Cc1ccc(C(=O)Nc2ccc(CN3CCN(C)CC3)c(C(F)(F)F)c2)cc1C#Cc1cnc(N)c2ccc(C#N)cc12`, for which the growth is 43.1% in test [1]; -25.5% (active) in test [2]; -51.9% (active) in test [3]; 11.2% in test [4]; 30.4% in test [5]; 45% in test [6]. Moreover, the growth in test [7] was 61.8%; in test [8], 51.8%; in [9] it was 45.6%; in [10], 8.81% (active).

`Cc1ccc(CC(=O)O)c(C)c1`: the growth in test [1] was 107%; in test [2] it was 104%; in test [3], 110%; in test [4], 105%; in [5], 121%; in test [6], 96.3%. Also, the growth in test [7] is 97.1%; in test [8] it was 106%; in test [9] it was 91.7%; in test [10] it was 102%.

As to `CC(=O)OCC1O[C@@H](OC(C)=O)[C@@H](NC(=O)NS(=O)(=O)c2ccccc2)C(OC(C)=O)[C@@H]1OC(C)=O` (stereo not given in full), the growth is 108% in test [1]; 94.6% in test [2]; 103% in test [3]; 105% in [4]; 108% in [5]; 100% in test [6]. Besides, the growth is 94.4% in test [7], 97.2% in test [8], 118% in test [9] and 108% in test [10].

`CCCCCCCCCCCCCCCCCC1=NCCN1CCNC(C)=O`: the growth was 69.7% in [1]; 26.4% in test [2]; 98.9% in [3]; 66.3% in [4]; 99% in test [5]; 88.7% in [6]. For the same compound, the growth in test [7] was 108%; in test [8] it was 86.8%; in [9] it was 108%; in [10], 101%.

On to `Cc1nc2c(nnn2-c2ccccc2)c2nc(-c3ccc(Cl)cc3)oc(=O)c12`, for which the growth was 119% in [1]; 112% in test [2]; 101% in [3]; 119% in [4]; 104% in test [5]; 103% in test [6]. Besides, the growth in test [7] was 102%; in [8] it was 96.8%; in [9] it was 117%; in test [10] it was 108%.

Consider `O=C1Nc2c(c(=O)n(-c3ccccc3)c3ccccc23)C(c2ccc(Cl)cc2)N1` (stereo not given), for which the growth is 86.7% in test [1]; 93.7% in [2]; 121% in [3]; 89.1% in test [4]; 103% in test [5]; 70.9% in test [6]. Further, the growth in test [7] is 65.3%; in test [8] it was 77%; in test [9], 118%; in test [10], 95.2%.

In the case of `O=C(CCl)NC1c2ccccc2Oc2ccccc21`, the growth in test [1] is 65.5%; in test [2] it was 45.6%; in test [3], 74.1%; in test [4], 60.7%; in test [5], 80.1%; in test [6], 64.4%. Further, the growth in test [7] is 81.2%; in test [8] it was 82.4%; in test [9], 63.6%; in test [10], 77.8%.

Consider `O=C(OCC1CC2(Cl)C(Cl)=C(Cl)C1(Cl)C2(Cl)Cl)C1C(C(=O)OCC2CC3(Cl)C(Cl)=C(Cl)C2(Cl)C3(Cl)Cl)C2(Cl)C(Cl)=C(Cl)C1(Cl)C2(Cl)Cl` (stereo not given), for which the growth in test [1] is 97.4%; in test [2] it was 94.7%; in [3], 98.6%; in test [4], 109%; in test [5] it was 104%; in test [6], 100%. Besides, the growth in test [7] was 94.8%; in test [8], 97.9%; in test [9], 113%; in test [10], 98.5%.

With `c1ccc2[nH]c(-c3ccc(OCCCCCOc4ccc(-c5nc6ccccc6[nH]5)cc4)cc3)nc2c1`, the growth in test [1] is 21.4%; in [2] it was -13.8% (active); in test [3], -30.8% (active); in [4], 40.5%; in test [5], -74.2% (active); in test [6], -37.7% (active). Moreover, the growth is 53% in [7], -12.8% (active) in test [8], 71.4% in test [9] and -38.6% (active) in test [10].

Regarding `COC(=O)c1ccc2[nH]c(O)c(C(=Nc3ccc(N(C)C(=O)CN4CCN(C)CC4)cc3)c3cccc(OC)c3)c2c1`, the growth was 8.57% (active) in test [1]; 3.85% (active) in test [2]; -16.3% (active) in test [3]; 13.1% in test [4]; -55.7% (active) in [5]; 6.71% (active) in test [6]. For the same compound, the growth is 29.9% in test [7], -11.2% (active) in [8], 31.8% in [9] and 8.85% (active) in test [10].

As for `O=C(O)c1ccc(-c2nn(-c3ccc(C(=O)O)cc3)cc2CNc2ccc(Br)cc2)cc1`, the growth is 102% in test [1]; 102% in test [2]; 106% in [3]; 115% in test [4]; 111% in test [5]; 94.1% in test [6]. Also, the growth in test [7] is 101%; in test [8] it was 101%; in [9], 101%; in test [10], 97.6%.
